Source: PubChem BioAssay
N-glyco inh: blocks N-linked glycosylation in D54 reporter cells. D54 ERlucT glycosylation luciferase reporter, 24 h; percent of 100 nM tunicamycin response. reporter increase, % at 12.5 µM. 0.23% of 360,000 active. AID 588692;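 active = mean luciferase reporter signal, scaled so untreated is 0 and the glycosylation-blocking control 100, at or above a set limit in every replicate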;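 also: luciferase carries N-glycosylation sites so blocking glycosylation raises the light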
DNA FID counter: counter-screen for HCV NS3 helicase inhibitors: DNA intercalator displacement | AID 1845 | inhibition, % at 7.9 µM | DNA fluorescent intercalator displacement, fluorescence | 0.17% of 290,000 active; in the data active = inhibition above about 37%;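 also: higher means more ethidium bromide displaced from hairpin DNA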
CendR NRP1 mod: NRP-1/CendR interaction modulation. AID 602438. FAM-RPARPAR peptide binding to NRP-1, fluorescence polarization. O14786. inhibition, % at 25 µM. 0.85% of 360,000 active;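 active = inhibition or corrected inhibition above about 18%, plus a signal ratio from 0.5 to 1.5, limit read from the data, passing the limit was not always enough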
Target sequence (O14786 whole entry, looked up): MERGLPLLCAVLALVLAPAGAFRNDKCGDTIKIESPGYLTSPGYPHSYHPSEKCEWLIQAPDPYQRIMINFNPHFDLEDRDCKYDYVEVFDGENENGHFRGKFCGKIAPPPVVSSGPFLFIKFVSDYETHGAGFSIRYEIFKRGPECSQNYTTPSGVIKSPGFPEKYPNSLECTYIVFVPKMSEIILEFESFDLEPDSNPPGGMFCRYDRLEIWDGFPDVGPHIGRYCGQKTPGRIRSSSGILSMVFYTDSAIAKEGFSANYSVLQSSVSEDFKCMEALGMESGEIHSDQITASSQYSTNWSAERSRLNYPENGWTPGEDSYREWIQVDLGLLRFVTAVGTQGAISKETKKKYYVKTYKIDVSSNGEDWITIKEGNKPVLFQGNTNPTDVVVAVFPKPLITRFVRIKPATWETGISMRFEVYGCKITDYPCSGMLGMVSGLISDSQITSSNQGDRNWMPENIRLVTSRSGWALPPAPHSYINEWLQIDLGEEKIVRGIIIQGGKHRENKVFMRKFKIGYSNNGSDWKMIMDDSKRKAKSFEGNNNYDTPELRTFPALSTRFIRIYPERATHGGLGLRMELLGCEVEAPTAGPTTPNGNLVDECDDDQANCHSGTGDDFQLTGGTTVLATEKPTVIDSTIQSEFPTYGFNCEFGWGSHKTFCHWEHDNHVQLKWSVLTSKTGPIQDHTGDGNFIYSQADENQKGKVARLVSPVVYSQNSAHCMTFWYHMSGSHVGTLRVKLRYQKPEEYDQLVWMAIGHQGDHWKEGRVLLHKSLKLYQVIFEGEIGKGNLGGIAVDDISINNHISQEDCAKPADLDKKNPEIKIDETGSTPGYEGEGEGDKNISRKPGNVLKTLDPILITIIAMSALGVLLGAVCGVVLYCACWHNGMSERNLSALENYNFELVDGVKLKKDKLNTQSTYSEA
miR-122 sensor: inhibitors of miR-122 in Huh7 cells | Huh7 miR-122 Renilla luciferase sensor, 48 h; neutral wells = 0, positive control = 100 | activation (reporter increase), % at 12.5 µM | 0.3% of 340,000 active;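 active = mean replicate activation score at least 90 and every replicate individually at or above 90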;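 also: higher luciferase means less miR-122 activity so hits act as miR-122 inhibitors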
RAD54 branch: RAD54 (human) branch migration inhibition. Q92698. RAD54 Holliday junction branch migration, FAM/BHQ fluorescence. inhibition, % at 10.4 µM. 0.14% of 360,000 active;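 active = mean normalized replicate activity at least 40 and at least half of replicates scoring 40 or more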;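 also: inhibitors cause a drop in the FAM fluorescence signal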
RAD52 inh: RAD52 (human) annealing inhibition; P43351; recombinant RAD52 DNA annealing, FRET fluorescence; inhibition, % at 18.7 µM; 0.46% of 360,000 active; AID 651710;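 active = every replicate showing at least 50% inhibition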
A number is an active result; 0 = inactive; - = no result given; [ ] = another dose, or the depositor's remark. In the library only some 1.5% were active in any assay of this set; here they are far more common.

SMILES	N-glyco inh	DNA FID counter	CendR NRP1 mod	miR-122 sensor	RAD54 branch	RAD52 inh
Cc1cccc(NS(=O)(=O)c2ccc(NS(=O)(=O)c3cccs3)cc2)c1	0	0	0	0	0	0
CCCCNC(=S)NCC(c1ccccc1)c1c[nH]c2ccccc12 (configuration not stated)	0	0	0	0	0	0
COc1ccccc1CN1C[C@@H]2N[C@H](C1)C2c1ccc(-c2ccc(C#N)cc2)cc1 (some centres not stated)	-	-	-	-	-	0
CO[C@H]1CN(C)C(=O)c2ccc(NC(=O)c3ccccc3F)cc2OC[C@@H](C)N(C(=O)c2ccccc2F)C[C@@H]1C	-	-	-	0	0	0
C[C@@H]1CN([C@@H](C)CO)C(=O)c2cccc(NC(=O)Nc3ccccc3)c2O[C@@H]1CN(C)Cc1ccc(C(=O)Nc2ccccc2N)cc1	-	-	-	140[16.7 µM]	0	0
O=S(=O)(c1ccc(-c2ccccc2)cc1)N1C[C@@H]2N[C@H](C1)C2c1ccc(-c2ccccc2)cc1 (some centres not stated)	-	-	-	-	-	0
O=C(Nc1ccc(Cl)c(Cl)c1)N[C@@H]1CC[C@H](CCn2cc(C3CCCCC3)nn2)O[C@@H]1CO	-	-	-	-	0	0
COc1ccc2c3c([nH]c2c1)[C@@H](CO)N(C(=O)c1cccnc1)CC31CCN(Cc2cccnc2)CC1	-	-	-	-	-	0
COc1cccc(C(=O)N2N=C(c3ccccc3)CC2(O)C(F)(F)F)c1 (configuration not stated)	0	0	26.7	-	-	-
Cc1[nH][nH]c(=O)c1C(c1ccc(-c2ccc(F)cc2)o1)c1c(C)[nH][nH]c1=O	0	0	0	-	-	0
COc1cccc(NC(=O)Nc2ccc3c(c2)C(=O)N(C)C[C@@H](OC)[C@H](C)CN(CC2CC2)[C@@H](C)CO3)c1	-	-	-	-	0	64
CCOC(=O)c1c(NC(C)=O)sc2c1CCC(C=O)=C2Sc1ccccc1	32.3	0	0	0	0	0
C[C@H](CO)N1C[C@H](C)[C@H](CN(C)C(=O)CN(C)C)Oc2cc(C#Cc3ccccc3)ccc2S1(=O)=O	-	-	-	0	0	60
O=C(OC(C(=O)NCc1ccccc1)c1ccco1)c1ccccc1 (configuration not stated)	-	-	-	-	0	0
O=C(NCC1CCCCC1)c1ccc([N+](=O)[O-])cc1	0	0	0	0	0	0
COc1cccc(NC(=O)Nc2ccc3c(c2)C(=O)N(C)C[C@@H](OC)[C@H](C)CN[C@@H](C)CO3)c1	-	-	-	0	0	54
CC(=O)N1CCSc2ccc(S(=O)(=O)NCCc3ccc(C)cc3)cc21	0	0	0	0	0	0
O=c1c2cn[nH]c2nc(SCc2ccccc2F)n1-c1ccc(Br)cc1	0	0	26	-	-	0
CC(Sc1nnc(-c2cccnc2)o1)C(=O)NC1CCCC1 (configuration not stated)	0	-	22	0	0	0
Cc1cccc(NCC(=O)N/N=C\c2cccc(Oc3ccccc3)c2)c1	0	0	0	0	0	0
Cc1c(NC(=O)c2cccs2)cccc1NC(=O)c1cccs1	0	0	0	0	0	0
COC/C=C/C1=CC2=CC(=O)C(C)(OC(=O)c3cnc4ccccc4n3)C(=O)C2=CN1Cc1ccccc1 (configuration not stated)	0	-	24.9	0	0	0
Cc1ccccc1N1C(=O)c2ccccc2NC1c1ccncc1 (configuration not stated)	0	0	28.0	-	0	0
CC(=O)N/N=C/c1cc(C(C)(C)C)cc(/C=N/NC(C)=O)c1O	0	0	35.0	0	0	0
COc1ccc(S(=O)(=O)Nc2ccc3ccccc3c2)cc1C	0	0	0	109	0	-
COc1cccc(NS(=O)(=O)c2ccc(Br)s2)c1	0	0	0	218	0	-
CCCC#Cc1ccc2c(c1)[C@@H]1[C@@H](CCN1S(=O)(=O)c1ccccc1C)[C@@H](CO)N2	-	-	-	-	-	0
C[C@@H]1CCCCO[C@@H](CN(C)C)[C@H](C)CN([C@@H](C)CO)C(=O)c2cc(NC(=O)Nc3ccc(C(F)(F)F)cc3)ccc2O1	-	-	-	0	0	52.7
CCOC(=O)N1CCN(C(=O)COc2ccc(S(=O)(=O)NC3CCCCC3)cc2C)CC1	0	0	0	0	0	-
C[C@H](CO)N1C[C@H](C)[C@@H](CN(C)CC2CC2)Oc2cc(-c3cncnc3)ccc2S1(=O)=O	-	-	-	0	0	0
